Key:
Details in all cases: Compound Concentration (nM):1000
CDK3 = system: CDK3
CDK4-cyclinD1 = system: CDK4-cyclinD1
CDK4-cyclinD3 = system: CDK4-cyclinD3
CDK4 = system: CDK4
CDK5 = system: CDK5
CDK7 = system: CDK7
CDK8 = system: CDK8
CDK9 = system: CDK9
CDKL1 = system: CDKL1
CDKL2 = system: CDKL2
CDKL3 = system: CDKL3
CDKL5 = system: CDKL5
CHEK1 = system: CHEK1
CHEK2 = system: CHEK2
CIT = system: CIT
CLK1 = system: CLK1
CLK2 = system: CLK2
CLK3 = system: CLK3
CLK4 = system: CLK4
CSF1R-autoinhibited = system: CSF1R-autoinhibited
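Further: KINOMEscan scanMAX binding as percent activity remaining versus control; lower means stronger binding.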

SMILES	Percent Control (CDK3) [%]	Percent Control (CDK4-cyclinD1) [%]	Percent Control (CDK4-cyclinD3) [%]	Percent Control (CDK4) [%]	Percent Control (CDK5) [%]	Percent Control (CDK7) [%]	Percent Control (CDK8) [%]	Percent Control (CDK9) [%]	Percent Control (CDKL1) [%]	Percent Control (CDKL2) [%]	Percent Control (CDKL3) [%]	Percent Control (CDKL5) [%]	Percent Control (CHEK1) [%]	Percent Control (CHEK2) [%]	Percent Control (CIT) [%]	Percent Control (CLK1) [%]	Percent Control (CLK2) [%]	Percent Control (CLK3) [%]	Percent Control (CLK4) [%]	Percent Control (CSF1R-autoinhibited) [%]
CC(C)COC(=O)c1ccc2c(c1)/C(=C/Nc1ccc(S(N)(=O)=O)cc1)C(=O)N2 [GW416981X]	42	3.8	13	91	36	3.7	86	100	52	24	64	5.1	100	42	86	18	2.3	98	41	95
Cl.O=S1CCN(Cc2ccc(-c3ccc4ncnc(Nc5ccc(OCc6ccccc6)c(F)c5)c4c3)o2)CC1 [GW576924A]	100	100	100	100	100	100	86	100	100	100	100	60	100	99	100	100	100	100	100	100
COc1ccc2c(-c3ccnc(Nc4cccc(OC(F)(F)F)c4)n3)cnn2n1 [GW810372X]	100	90	74	83	100	61	90	97	77	18	0	14	100	100	97	1.3	2.8	32	2.4	86
CCc1ccc(Oc2nccc(-c3c(-c4ccc(F)cc4)ncn3C3CCNCC3)n2)cc1 [SB-242719]	100	94	76	91	100	88	86	100	86	96	100	84	90	84	1.2	100	70	100	100	77
NS(=O)(=O)c1ccc(N/N=C2\C(=O)Nc3ccc(Cl)cc32)cc1 [GW280670X]	100	77	100	100	100	100	100	100	96	78	100	100	100	100	100	100	100	100	96	60
COc1ccc2[nH]c3c4[nH]c5ccc(OC)cc5c4c4c(c3c2c1)C(=O)NC4=O [GW296115X]	100	82	74	100	75	56	87	58	75	92	91	94	12	1.7	35	80	56	79	57	59
CCS(=O)(=O)c1ccc(OC)c(Nc2ncc(-c3cccc(F)c3)o2)c1 [GW621970X]	100	99	100	100	100	85	100	100	100	100	100	60	100	100	100	19	12	75	23	6.2
Cc1cc(O)cc(C)c1/C=C/c1cncc(C(N)=O)c1 [GW435821X]	100	97	100	100	100	100	72	100	100	100	100	100	100	99	98	89	100	100	74	87
COC(=O)Nc1nc2ccc(Oc3ccc(NC(=O)Nc4cc(C(F)(F)F)ccc4F)cc3)cc2s1.Cl [GW693917A]	100	96	90	100	100	9.3	20	86	73	0	15	38	95	76	1.8	42	100	82	100	86
COc1ccc(COc2ccc(Cc3cnc(N)nc3N)cc2OC)cc1 [GW632580X]	100	99	93	94	93	100	100	100	82	100	90	84	91	100	80	100	91	100	100	
CN1CCN(C(=O)c2ccc(NC(=O)Nc3ccc(N(C)c4ccnc(Nc5ccc(CS(C)(=O)=O)cc5)n4)cc3)cc2)CC1.Cl [GW830263A]	100	77	89	83	91	61	85	69	73	1.7	72	100	100	68	79	84	54	95	100	8.8
CC1=C(C(=O)Nc2ccc3[nH]ncc3c2)C(c2ccc(Cl)c(Cl)c2)CC(=O)N1 (centres unmarked) [GSK299115A]	100	74	100	80	100	83	47	100	96	80	95	97	95	100	100	75	67	78	52	74
COc1ccc2cc(-c3c(-c4ccncc4)nc(-c4ccc(S(C)(=O)=O)cc4C)n3C)ccc2c1 [SB-633825]	100	68	90	91	95	85	78	74	87	100	86	82	88	100	100	96	87	97	62	66
Cl.O=C(O[C@H]1CN[C@H](C#Cc2cc3ncnc(Nc4ccc5c(cnn5Cc5ccccc5)c4)c3s2)C1)N1CCOCC1 [GSK200398A]	100	68	100	100	100	78	84	87	88	92	100	40	100	24	77	83	100	90	100	87
COc1cccc(-c2c[nH]c3c(N/N=C/c4ccncc4)ncnc23)c1 [GW814408X]	67	26	25	100	82	2.2	100	65	15	26	8	4.2	100	86	54	30	44	80	30	74
CCn1c(-c2nonc2N)nc2c(C#CC(C)(C)O)nc(OCCNC)cc21.Cl [GSK949675]	100	100	92	100	85	88	100	100	90	100	100	100	100	86	44	100	87	100	90	100
NS(=O)(=O)c1ccc(N/N=C2\C(=O)Nc3ccc(C(=O)NCc4ccncc4)cc32)cc1 [GW300657X]	66	13	12	84	77	13	75	100	46	99	84	6.5	100	67	87	67	17	92	75	83
CC1=C(C(=O)Nc2ccc3[nH]ncc3c2)C(c2ccc3ccccc3c2)CC(=O)N1 (centres unmarked) [GSK270822A]	99	63	94	94	100	88	71	100	91	93	72	100	92	100	99	95	80	91	70	54

Reference: publication PMC7826789 (International Journal of Molecular Sciences, 2021)
